# A selection: hits, their analogues and other compounds. The true share with any hit is near 11%.
# AmpC inh no detg = inhibitors of E. coli AmpC beta-lactamase without detergent. P00811. AmpC nitrocefin hydrolysis, absorbance 480 nm, 0.0001% Triton. Potency, µM (highest dose often 57.1 µM), actives largely listed as inhibitors. 330,000 tested, 0.52% active; note: nearly all actives have a fitted effect of over 20% in size
# Target sequence (P00811 whole entry, looked up): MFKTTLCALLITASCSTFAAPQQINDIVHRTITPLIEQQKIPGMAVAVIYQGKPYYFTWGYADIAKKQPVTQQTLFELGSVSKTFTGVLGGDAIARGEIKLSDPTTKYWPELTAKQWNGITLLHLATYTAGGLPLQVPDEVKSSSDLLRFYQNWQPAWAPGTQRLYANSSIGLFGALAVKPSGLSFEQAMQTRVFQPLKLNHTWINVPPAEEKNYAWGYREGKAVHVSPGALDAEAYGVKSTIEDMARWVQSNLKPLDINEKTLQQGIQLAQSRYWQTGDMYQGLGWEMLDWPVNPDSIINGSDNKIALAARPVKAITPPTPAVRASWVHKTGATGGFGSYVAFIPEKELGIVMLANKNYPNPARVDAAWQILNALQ
#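 20 mM phosphate pH 7.0 + 0.01% (detergent screen) or 0.0001% Triton X-100; 5.3 nM AmpC reagent; cpd preinc 15 min RT; nitrocefin (800 uM stock) to start; A480 q20 s × 4 min; Activity was normalised to no-enzyme and no-compound control wells.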
# Pf growth 96h = P. falciparum growth inhibition at 96 hours; P. falciparum luciferase reporter growth, 96 h; 320,000 tested, 6.9% active; Potency, µM (series often up to 28.7 µM), actives largely listed as inhibitors
#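 Delayed-death screen, second-generation endpoint: infected erythrocytes, 2% hematocrit, 0.05% parasitemia final; 96 hours at 37 C, 5% CO2; luciferase detection reagent; luminescence decrease equals reduced growth.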
# HCV inhibitor = blocks hepatitis C virus; Huh7.5.1 HCVcc-Cre infection, luciferase reporter, 44 h; Potency, µM (doses to about 41.8 µM), usual class: inhibitors; 340,000 tested, 3.4% active
#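 Infectious HCVcc-Cre (~0.5 moi) was added to cells just after compound, with cells seeded 4 h earlier at 1,000 per well. Luciferase activity after 44 h culture reported infection; substrate was incubated 15 min at room temperature before reading.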
# AmpC inh detg = inhibitors of E. coli AmpC beta-lactamase with detergent | P00811 | 370,000 tested, 0.041% active | AmpC hydrolysis of nitrocefin, absorbance 480 nm, 0.01% Triton | Potency, µM (series often up to 114 µM), usual class: inhibitors; note: nearly all actives have a fitted effect of over 25% in size
#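 20 mM phosphate pH 7.0 + 0.01% (detergent screen) or 0.0001% Triton X-100; 5.3 nM AmpC reagent; cpd preinc 15 min RT; nitrocefin (800 uM stock) to start; A480 q20 s × 4 min; Activity was normalised to no-enzyme and no-compound control wells.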
# Pf growth 48h = P. falciparum growth inhibition at 48 hours (one generation) | P. falciparum luciferase growth in erythrocytes, 48 h | Potency, µM (top dose mostly 28.7 µM), actives largely listed as inhibitors | 310,000 tested, 5.9% active | AID 504832
#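 Luciferase-expressing parasites in RBCs, 2% Hct / 0.1% parasitemia final; RPMI 1640 + 0.5% Albumax; 37 C, 5% CO2, one generation; luminescence read-out, lower signal = inhibition.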
# AMA1-RON2 inh = disrupts binding of P. falciparum AMA1 to RON2; AID 720542; 360,000 tested, 0.2% active; AlphaScreen AMA1-biotinylated RON2 peptide binding; Potency, µM (series often up to 58.2 µM), actives largely listed as inhibitors; note: nearly all actives have a fitted effect of over 45% in size
#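 AMA1 (3D7) with his tag at 25 nM final met compounds first, then biotinylated RON2 peptide at 25 nM; detection used donor plus acceptor beads, 10 µg/mL apiece, read by AlphaScreen after 30 min at room temperature.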
# A number is an active result; – = inactive; ? = inconclusive; · = no result given; ! = a repeat was not active; [ ] = dose if it differs, or a comment. Calls come from the whole dose curve; as a rule, active = well fitted curve in the direction sought with a large enough effect; inconclusive = small, poorly fitted or top-dose-only effect, or another doubt; inactive = no such curve, though single readings can be large; an effect the other way counts as inactive or inconclusive.
SMILES,AmpC inh no detg,Pf growth 96h,HCV inhibitor,AmpC inh detg,Pf growth 48h,AMA1-RON2 inh
COc1ccc(CCNC(=O)C2CC2)cc1,·,·,–,·,·,–
O=C(O)C1=CC(c2ccc(Br)cc2)n2ncnc2N1 (centres undefined),·,·,·,–,·,·
O=C(O)/C=C/c1cccc(NC(=O)c2ccc(Cl)cc2)c1,–,–,–,–,0.329µM,–
COc1cc(C(c2nnnn2C(C)(C)C)N2CCN(c3nc4ccccc4s3)CC2)ccc1O (centres undefined),–,–,–,?,–,–
COc1ccccc1C1CC(c2ccc(Br)cc2)=NN1C(=O)c1cccnc1 (centres undefined),–,1.9µM,?,–,4.1µM,–
COc1ccc(CC(=O)Nc2nc(C)cs2)cc1,–,?,–,–,–,–
COc1ccccc1-n1ncc2c(=O)[nH]c(SCC(=O)Nc3ccc(Cl)cc3)nc21,·,·,·,–,·,·
Cc1cccc(N2CCN(C(=O)c3ccc4c(c3)N(Cc3cccc(Cl)c3)C(=O)c3ccccc3S4=O)CC2C)c1 (centres undefined),·,·,·,–,·,·
Cc1cc(NC(=O)CSc2nc(C(C)C)nc3ccccc23)no1,–,?,13µM,–,?,–
C#CCOCCOCCOCCNc1nc(N2CCN(C(=O)[C@H]([C@@H](C)CC)n3cc(CCCN=C(N)N)nn3)CC2)nc(N2CCN(C(=O)[C@H](C)n3cc(CCCN=C(N)N)nn3)CC2)n1,–,0.17µM,–[8.37 µM],–,?,–
Cc1c(Cl)cccc1NC(=S)NCCc1ccc(F)cc1,–,13µM,–,?,?,–
CC1C(=O)N(c2ccc(S(=O)(=O)N(C)C)cc2)C1(/C=C/c1ccccc1)C(=O)NC1CCCC1 (centres undefined),–,–,–,–,9.28µM,–
CCOC(=O)c1c(NC(=O)c2cc(-c3ccccc3OC)on2)sc(C)c1C,·,·,·,–,·,·
COc1ccc(NS(=O)(=O)c2ccc(C)c(NC(=O)c3ccc(C)c(S(=O)(=O)N4CCOCC4)c3)c2)cc1,–,15µM,–,–,?,–
CC(=O)OC(C(=O)NC1CCCCC1)c1cccc(F)c1 (centres undefined),–,–,–,–,–,–
C=CCn1c(O)c(N=Nc2ccccc2O)c2ccccc21,–,–,–,–,9.3µM,–
C[N+](C)(C)CCOC(=O)C1(c2ccccc2)CCCC1,–,·,–,–,–,–
COc1ccc(CNC(=O)c2ccc3c(c2)N(C)C(=O)C2CCCCN32)cc1OC (centres undefined),·,·,·,–,·,·
CCC(=O)N1CCN(c2nc(-c3ccccc3)c3c(c2C#N)CCCC3)CC1,–,–,10µM,–,·,–
CCOc1cc2[nH]c(=O)n(CCCCC(=O)N3CCN(c4cccc(Cl)c4)CC3)c(=O)c2cc1OCC,·,·,·,–,·,·
CCc1nn(CCCC(=O)N2CCN(c3cc(Cl)ccc3C)CC2)c(=O)c2cc3occc3n12,·,·,·,–,·,·
CC(NC(=O)C12CC3CC(C1)CC(n1cncn1)(C3)C2)C12CC3CC(CC(C3)C1)C2 (centres undefined),–,12µM,–,–,12µM,–
CCC(=O)N/C(N)=N/c1nc(C)c2cc(OC)ccc2n1,–,–,?,–,3.3µM,–
C=C1CCC2[C@](C)(CO)C(O)CC[C@]2(C)C1C/C=C1/C(=O)OCC1O (some centres undefined),·,15µM,·,·,?,·
COc1ccc(N(CC(=O)Nc2ccc(C)c(F)c2)S(=O)(=O)c2c(C)noc2C)cc1,–,?,–,–,13µM,–
SMILES,AmpC inh no detg,Pf growth 96h,HCV inhibitor,AmpC inh detg,Pf growth 48h,AMA1-RON2 inh
Oc1ccccc1-n1c(-c2ccccc2)ccc1-c1ccccc1,–,5.9µM,?,–,9.3µM,–
c1ccc(-c2noc(CSc3nnc(Cc4cccs4)n3-c3ccccc3)n2)cc1,–,–,?,–,?,–
COc1ccc(-c2cn3cccnc3n2)cc1NC(=O)Nc1ccc(Cl)cc1,·,·,·,–,·,·
O=C(Cc1csc(Nc2nc(=S)[nH]c3ccccc23)n1)NCc1ccccc1Cl,–,?,11µM,?,–,–
CCOc1ccc(NC(=O)C2CCCN(S(=O)(=O)c3ccc4c(c3)CC(C)N4C(C)=O)C2)cc1 (centres undefined),–,?,–,–,?,–
CCCCOc1cccc(C(=O)Nc2ccc3oc(-c4cccnc4)nc3c2)c1,·,·,·,–,·,·
COc1ccc(C(c2c(C)n(C)n(-c3ccccc3)c2=O)c2c(C)n(C)n(-c3ccccc3)c2=O)c(OC)c1OC,–,10.4µM,–,?,?,–
O=C(CN1CCN(c2ccccc2)CC1)Nc1ccccc1Cl,–[2.29 µM],–,–,–,–,–
C=CCn1c(SCC(=O)Nc2cc3oc4ccccc4c3cc2OC)nnc1-c1cnccn1,–,–,13µM,–,9.3µM,–
CCCc1nc2c(=O)[nH]c3ccccc3c2o1,–,–,–,–,?,–
O=S(=O)(c1ccc(SCCOc2ccccc2Cl)nc1)N1CCCC1,–,?,13µM,–,–,–
COC(=O)c1cc(NC(=O)c2cc(-c3ccccc3Cl)oc2C(F)(F)F)ccc1N1CCOCC1,–,?,16µM,–,?,–
CCCN1C/C(=C/c2ccc3c(c2)OCO3)C(=O)/C(=C/c2ccc3c(c2)OCO3)C1,–,1.9µM,?,–,–,–[11.6 µM]
CN(C)CCC(c1ccccc1)c1ccccn1 (centres undefined),–,–,5µM!,–,–,–
COc1ccc2c(c1)c(=O)c(C(=O)c1ccc(C)cc1)cn2Cc1ccccc1F,·,·,·,–,·,·
COc1ccc(N2CCN(C(=O)c3cnc(N4CCCC4)nc3C)CC2)cc1,·,·,·,–,·,·
Cc1c(Cl)sn(-c2ccc(Cl)cc2)c1=O,–,?,2.5µM,?,?,–
Fc1ccc(N2CCN(C3=Nc4cccc5cccc3c45)CC2)cc1,–[11.4 µM],?,?,?,–,22.4µM
